Experimental data as given in PubChem BioAssay (Tox21).
Values without a mark were called inactive. Inconclusive results are not listed. A call without a number means that no potency is given here. Active and inactive are the calls of the source. Calls follow the shape of the dose curve; as a rule, active = well fitted curve in the direction sought with a large enough effect in the repeat runs; inconclusive = weak or mixed curves; inactive = no such curve, though single readings can be large; an effect the other way counts as inactive or inconclusive.

Tests used:
[1] = Caspase-3/7 induction in HepG2 cells by small molecules, qHTS assay (AID 1346978); also: nearly all actives have a fitted effect of over 15% in size
Method in brief: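 Caspase-3/7 induction was measured by Caspase-Glo 3/7 luminescence (30 min, room temperature) after a 17 hr compound exposure of wild-type HepG2 cells seeded at 2,000 per well and pre-incubated 5 hr.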

[2] = Caspase-3/7 induction in CHO-K1 cells by small molecules, qHTS cell viability counter screen (AID 1346979); also: nearly all actives have a fitted effect of over 35% in size; also: potency is read from the fitted curve at half-maximal effect
Method in brief: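 Cells (CHO-K1, wild type) are plated at 1,500 per well and incubated 5hr. Test compounds in DMSO are then pinned in, followed by 16hr at 37C and 5% CO2. Viability is read by CellTiter-Fluor fluorescence after 1hr.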

[3] = Caspase-3/7 induction in CHO-K1 cells by small molecules, qHTS assay (AID 1346980); also: nearly all actives have a fitted effect of over 15% in size
Method in brief: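 Luminescent Caspase-Glo 3/7 read (30min, room temperature) quantified apoptosis induction. Cells were wild-type CHO-K1, treated with compound for 17hr at 37 C and 5% CO2.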

[4] = Caspase-3/7 induction in HepG2 cells by small molecules, qHTS cell viability counter screen (AID 1346981); also: nearly all actives have a fitted effect of over 30% in size; also: potency is read from the fitted curve at half-maximal effect
Method in brief: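 Wild-type HepG2 cells (2,000/well) were allowed to settle for 5 hr at 37 C, 5% CO2, then dosed with compounds in DMSO by pin transfer. After 16 hr at 37 C, CellTiter-Fluor was added and fluorescence read 1 hr later.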

[5] = target: Nuclear receptor subfamily 1 group I member 2 (Homo sapiens) (UniProt O75469); assay: Human pregnane X receptor (PXR) small molecule agonists, qHTS assay (AID 1346982); also: nearly all actives have a fitted effect of over 35% in size
Method in brief: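 PXR-Luc HepG2 cells (CYP3A4 promoter-driven luciferase) were seeded in medium with 5% charcoal-stripped FBS, left 5 hr at 37 C, then exposed to compounds in DMSO for 24 hr. Luminescence was read after ONE-Glo addition.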

[6] = target: Cytochrome P450 2D6 (Homo sapiens) (UniProt P10635); assay: Cytochrome P450 Family 2 Subfamily D Member 6 (CYP2D6) small molecule antagonists: luciferase reporter qHTS assay (AID 1671196); also: nearly all actives have a fitted effect of over 50% in size; also: potency is read from the fitted curve at half-maximal effect
Method in brief: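 CYP2D6 enzyme–substrate mix was held with compound for 10 min at room temperature, then NADPH regeneration solution was added and the reaction ran 1 h at room temperature. Luciferin product was detected by luminescence after 20 min with detection reagent.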

[7] = target: Cytochrome P450 2C19 (Homo sapiens) (UniProt P33261); assay: Cytochrome P450 Family 2 Subfamily C Member 19 (CYP2C19) small molecule antagonists: luciferase reporter qHTS assay (AID 1671197); also: nearly all actives have a fitted effect of over 65% in size; also: potency is read from the fitted curve at half-maximal effect
Method in brief: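 Inhibition of CYP2C19 was scored from loss of luminescence in a P450-Glo proluciferin substrate assay, NADPH-started and run 1 h at 37C, with ketoconazole as positive control.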

[8] = target: Voltage-gated inwardly rectifying potassium channel KCNH2 (Homo sapiens) (UniProt Q12809); assay: Human Ether-a-go-go-Related Gene (hERG) channel small molecule antagonists: fluorescence cell-based qHTS assay (AID 1671200); also: nearly all actives have a fitted effect of over 50% in size; also: potency is read from the fitted curve at half-maximal effect
Method in brief: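 Channel function was assessed by thallium flux. Cells seeded the previous day and kept at 37 C took up FluxOR II dye over 1 h in the dark at room temperature, then sat another 10 min before stimulation.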

[9] = target: Cytochrome P450 3A4 (Homo sapiens) (UniProt P08684); assay: Cytochrome P450 Family 3 Subfamily A Member 4 (CYP3A4) small molecule antagonists: luciferase reporter qHTS assay (AID 1671201); also: nearly all actives have a fitted effect of over 50% in size; also: potency is read from the fitted curve at half-maximal effect
Method in brief: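 Compounds in DMSO were pin-transferred onto CYP3A4 enzyme-substrate mix and held 10 min at room temperature. NADPH regenerating solution started the reaction for 1 h; luciferin detection reagent stopped it, and luminescence was read after 20 min.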

[10] = target: Cytochrome P450 1A2 (Homo sapiens) (UniProt P05177); assay: Cytochrome P450 Family 1 Subfamily A Member 2 (CYP1A2) small molecule antagonists: luciferase reporter qHTS assay (AID 1671199); also: nearly all actives have a fitted effect of over 50% in size; also: potency is read from the fitted curve at half-maximal effect
Method in brief: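 Human CYP1A2 activity measured with a P450-Glo proluciferin substrate; compounds in DMSO preincubated 10 min at room temperature with enzyme-substrate mix, then NADPH regeneration system added for 1 h. Luciferin detection reagent, 20 min, luminescence read.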

[11] = target: Cytochrome P450 2C9 (Homo sapiens) (UniProt P11712); assay: Cytochrome P450 Family 2 Subfamily C Member 9 (CYP2C9) small molecule antagonists: luciferase reporter qHTS assay (AID 1671198); also: nearly all actives have a fitted effect of over 50% in size; also: potency is read from the fitted curve at half-maximal effect
Method in brief: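 Enzyme-substrate mix preincubated with compound 10 min at room temperature; reaction started with NADPH regeneration solution, 1 h 37C. Luminescent luciferin product read after 20 min detection reagent.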

[12] = target: Nuclear receptor subfamily 1 group I member 2 (Rattus norvegicus) (UniProt Q9R1A7); assay: Rat pregnane X receptor (rPXR) activation by small molecules, qHTS assay (AID 1346983); conditions: rPXR luciferase reporter cells, One-Glo luminescence, 24 h; max activation: active compounds read high; also: nearly all actives have a fitted effect of over 20% in size
Method in brief: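 Luminescent readout (One-Glo luciferase, 30 min room temperature) followed 24 hr compound treatment at 37 C of rPXR cells plated 2,000 per well and preincubated 5hr; qHTS format with compounds delivered in DMSO.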

[13] = target: Nuclear receptor subfamily 1 group I member 2 (Homo sapiens) (UniProt O75469); assay: CYP3A4 induction through human pregnane X receptor (PXR) by small molecules, qHTS assay (AID 1346984); also: nearly all actives have a fitted effect of over 40% in size
Method in brief: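 DPX-2 cells (HepG2 co-transfected with PXR and CYP3A4 promoter-luciferase) treated with compounds 24 h at 37C; luciferin-IPA CYP3A4 substrate 3uM final added for 3 h, then One-Glo; luminescence read. qHTS format.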

[14] = target: Nuclear receptor subfamily 1 group I member 2 (Homo sapiens) (UniProt O75469); assay: Human pregnane X receptor (PXR) activation by small molecules, qHTS assay (AID 1346985); also: nearly all actives have a fitted effect of over 40% in size
Method in brief: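 DPX-2 cells (HepG2 co-transfected with a PXR response element and a CYP3A4-promoter luciferase construct) were seeded at 2,000 per well, rested 5 hr at 37C, then exposed to DMSO-dissolved compounds for 24 hr. Activation was read as luciferase luminescence.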

Sequence of Cytochrome P450 3A4 (Homo sapiens) (P08684 whole entry, looked up): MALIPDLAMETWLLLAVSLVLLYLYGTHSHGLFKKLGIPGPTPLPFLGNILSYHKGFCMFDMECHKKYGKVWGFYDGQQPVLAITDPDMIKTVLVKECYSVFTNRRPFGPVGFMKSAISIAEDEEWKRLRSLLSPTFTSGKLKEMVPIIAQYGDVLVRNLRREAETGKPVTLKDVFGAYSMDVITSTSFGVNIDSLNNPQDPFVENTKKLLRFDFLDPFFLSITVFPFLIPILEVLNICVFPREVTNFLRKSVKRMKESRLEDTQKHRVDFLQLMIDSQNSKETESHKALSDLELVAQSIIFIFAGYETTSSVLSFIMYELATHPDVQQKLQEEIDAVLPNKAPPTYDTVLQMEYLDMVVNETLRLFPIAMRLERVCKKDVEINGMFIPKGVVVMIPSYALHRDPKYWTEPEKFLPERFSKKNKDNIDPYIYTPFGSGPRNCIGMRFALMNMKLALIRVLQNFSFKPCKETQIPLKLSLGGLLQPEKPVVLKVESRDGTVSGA
Sequence of Cytochrome P450 2C19 (Homo sapiens) (P33261 whole entry, looked up): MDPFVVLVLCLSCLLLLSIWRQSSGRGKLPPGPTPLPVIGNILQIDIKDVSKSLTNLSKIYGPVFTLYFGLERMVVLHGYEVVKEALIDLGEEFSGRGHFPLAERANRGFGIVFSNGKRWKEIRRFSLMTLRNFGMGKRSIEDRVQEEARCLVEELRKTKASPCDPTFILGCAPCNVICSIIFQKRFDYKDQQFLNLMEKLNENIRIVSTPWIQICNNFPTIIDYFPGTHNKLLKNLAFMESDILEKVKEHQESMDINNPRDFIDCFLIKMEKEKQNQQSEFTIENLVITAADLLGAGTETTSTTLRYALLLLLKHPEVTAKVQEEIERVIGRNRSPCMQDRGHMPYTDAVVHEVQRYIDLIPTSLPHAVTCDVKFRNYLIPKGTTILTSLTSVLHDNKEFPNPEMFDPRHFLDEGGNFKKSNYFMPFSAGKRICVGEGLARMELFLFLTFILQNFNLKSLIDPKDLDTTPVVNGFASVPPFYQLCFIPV
Sequence of Cytochrome P450 2D6 (Homo sapiens) (P10635 whole entry, looked up): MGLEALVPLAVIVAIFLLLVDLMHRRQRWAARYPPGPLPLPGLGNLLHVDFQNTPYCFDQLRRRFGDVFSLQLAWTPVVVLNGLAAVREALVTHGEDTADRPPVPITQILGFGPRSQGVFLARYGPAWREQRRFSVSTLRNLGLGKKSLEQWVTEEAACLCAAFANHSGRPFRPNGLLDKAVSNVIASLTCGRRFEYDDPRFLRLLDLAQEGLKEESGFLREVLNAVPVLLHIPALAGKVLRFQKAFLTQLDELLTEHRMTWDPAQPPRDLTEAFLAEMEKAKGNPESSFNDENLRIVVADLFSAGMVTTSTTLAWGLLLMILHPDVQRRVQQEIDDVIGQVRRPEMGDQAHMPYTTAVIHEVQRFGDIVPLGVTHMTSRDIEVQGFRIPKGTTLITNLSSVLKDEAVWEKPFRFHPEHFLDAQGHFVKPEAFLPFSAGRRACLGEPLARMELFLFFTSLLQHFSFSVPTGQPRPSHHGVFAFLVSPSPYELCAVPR
Sequence of Voltage-gated inwardly rectifying potassium channel KCNH2 (Homo sapiens) (Q12809 whole entry, looked up): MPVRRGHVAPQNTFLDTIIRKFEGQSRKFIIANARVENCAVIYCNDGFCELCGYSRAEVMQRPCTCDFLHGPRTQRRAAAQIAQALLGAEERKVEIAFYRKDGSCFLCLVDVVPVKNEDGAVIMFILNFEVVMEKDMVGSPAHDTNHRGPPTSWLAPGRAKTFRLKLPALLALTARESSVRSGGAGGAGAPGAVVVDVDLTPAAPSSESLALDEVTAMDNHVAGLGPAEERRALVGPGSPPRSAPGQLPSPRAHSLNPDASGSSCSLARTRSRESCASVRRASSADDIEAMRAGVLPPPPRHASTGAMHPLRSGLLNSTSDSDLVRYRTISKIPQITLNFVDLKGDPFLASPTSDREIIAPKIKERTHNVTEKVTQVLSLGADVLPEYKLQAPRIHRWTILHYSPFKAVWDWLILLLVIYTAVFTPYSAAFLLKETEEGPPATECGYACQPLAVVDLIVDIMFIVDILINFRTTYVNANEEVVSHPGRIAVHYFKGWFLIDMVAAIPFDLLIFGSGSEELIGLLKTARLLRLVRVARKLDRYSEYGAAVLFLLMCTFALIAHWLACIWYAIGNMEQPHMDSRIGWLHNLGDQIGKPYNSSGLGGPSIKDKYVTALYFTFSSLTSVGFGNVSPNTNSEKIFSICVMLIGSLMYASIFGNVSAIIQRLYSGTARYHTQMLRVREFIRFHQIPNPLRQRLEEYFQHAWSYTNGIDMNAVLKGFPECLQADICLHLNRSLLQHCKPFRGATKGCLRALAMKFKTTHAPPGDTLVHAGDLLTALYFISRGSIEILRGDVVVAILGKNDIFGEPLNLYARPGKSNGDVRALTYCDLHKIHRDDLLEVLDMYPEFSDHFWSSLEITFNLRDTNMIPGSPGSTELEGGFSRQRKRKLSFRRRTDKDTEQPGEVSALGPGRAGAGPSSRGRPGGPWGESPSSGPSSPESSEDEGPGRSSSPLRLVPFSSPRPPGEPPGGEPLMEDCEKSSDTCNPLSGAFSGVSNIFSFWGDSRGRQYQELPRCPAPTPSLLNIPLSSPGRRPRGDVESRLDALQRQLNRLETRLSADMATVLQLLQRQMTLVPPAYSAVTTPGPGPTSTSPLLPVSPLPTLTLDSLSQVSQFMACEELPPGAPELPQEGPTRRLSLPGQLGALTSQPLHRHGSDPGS
Sequence of Cytochrome P450 1A2 (Homo sapiens) (P05177 whole entry, looked up): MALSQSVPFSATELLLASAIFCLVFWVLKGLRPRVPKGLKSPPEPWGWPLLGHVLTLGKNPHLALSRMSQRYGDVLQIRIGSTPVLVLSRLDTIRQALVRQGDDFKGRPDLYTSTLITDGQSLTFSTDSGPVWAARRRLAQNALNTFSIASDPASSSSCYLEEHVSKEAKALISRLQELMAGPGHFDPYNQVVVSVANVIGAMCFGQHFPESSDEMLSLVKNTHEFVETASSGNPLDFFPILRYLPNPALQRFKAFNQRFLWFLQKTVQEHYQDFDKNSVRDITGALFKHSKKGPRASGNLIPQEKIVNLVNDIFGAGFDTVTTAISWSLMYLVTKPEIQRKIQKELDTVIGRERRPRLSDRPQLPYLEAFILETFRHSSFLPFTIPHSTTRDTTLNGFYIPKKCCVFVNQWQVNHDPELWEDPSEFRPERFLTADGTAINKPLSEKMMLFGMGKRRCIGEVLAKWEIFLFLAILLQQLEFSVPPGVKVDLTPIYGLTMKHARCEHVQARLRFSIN
Sequence of Cytochrome P450 2C9 (Homo sapiens) (P11712 whole entry, looked up): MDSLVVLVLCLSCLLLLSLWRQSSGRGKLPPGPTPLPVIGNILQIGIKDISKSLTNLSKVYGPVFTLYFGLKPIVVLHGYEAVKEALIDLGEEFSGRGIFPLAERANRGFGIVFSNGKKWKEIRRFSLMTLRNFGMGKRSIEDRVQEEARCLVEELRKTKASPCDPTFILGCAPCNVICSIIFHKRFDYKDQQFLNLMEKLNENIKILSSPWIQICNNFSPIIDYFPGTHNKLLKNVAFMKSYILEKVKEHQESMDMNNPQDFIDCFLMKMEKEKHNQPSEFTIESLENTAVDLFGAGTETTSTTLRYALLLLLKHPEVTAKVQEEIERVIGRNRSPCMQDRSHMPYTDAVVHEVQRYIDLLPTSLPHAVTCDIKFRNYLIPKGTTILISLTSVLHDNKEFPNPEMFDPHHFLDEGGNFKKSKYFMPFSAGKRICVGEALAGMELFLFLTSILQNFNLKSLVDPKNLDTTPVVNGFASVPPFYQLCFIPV
Sequence of Nuclear receptor subfamily 1 group I member 2 (Rattus norvegicus) (Q9R1A7 whole entry, looked up): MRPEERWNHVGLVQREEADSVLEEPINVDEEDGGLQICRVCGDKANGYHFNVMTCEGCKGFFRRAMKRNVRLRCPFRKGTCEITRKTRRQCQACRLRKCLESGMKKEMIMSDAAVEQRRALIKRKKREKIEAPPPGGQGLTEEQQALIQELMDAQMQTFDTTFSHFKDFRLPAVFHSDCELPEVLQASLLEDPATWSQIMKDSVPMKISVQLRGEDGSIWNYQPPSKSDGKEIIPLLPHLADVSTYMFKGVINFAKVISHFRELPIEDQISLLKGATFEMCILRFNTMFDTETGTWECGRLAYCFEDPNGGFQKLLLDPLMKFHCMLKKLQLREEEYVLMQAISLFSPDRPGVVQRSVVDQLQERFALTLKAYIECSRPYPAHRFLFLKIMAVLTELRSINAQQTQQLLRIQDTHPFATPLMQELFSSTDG
Sequence of Nuclear receptor subfamily 1 group I member 2 (Homo sapiens) (O75469 whole entry, looked up): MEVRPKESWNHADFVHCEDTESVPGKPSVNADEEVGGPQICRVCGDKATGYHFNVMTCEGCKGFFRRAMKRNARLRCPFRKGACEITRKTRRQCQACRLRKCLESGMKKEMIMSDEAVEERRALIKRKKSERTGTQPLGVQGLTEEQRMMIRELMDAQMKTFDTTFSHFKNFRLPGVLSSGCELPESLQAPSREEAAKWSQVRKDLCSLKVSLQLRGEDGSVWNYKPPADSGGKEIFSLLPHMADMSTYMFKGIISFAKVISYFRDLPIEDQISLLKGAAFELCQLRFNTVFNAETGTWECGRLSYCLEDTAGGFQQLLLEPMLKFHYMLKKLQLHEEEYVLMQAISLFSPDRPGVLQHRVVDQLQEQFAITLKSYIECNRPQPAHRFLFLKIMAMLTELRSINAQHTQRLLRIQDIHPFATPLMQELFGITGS

CC(CO)(CO)C(=O)O
Potency [1]: inactive
Potency [2]: inactive
outcome [3]: inactive
Potency [4]: inactive
Potency [5]: inactive
Potency [6]: inactive
Potency [7]: 72.4 µM (active)
Potency [8]: inactive
Potency [9]: inactive

CCCCCCOC(=O)CCCCC
Potency [1]: inactive
Potency [2]: inactive
outcome [3]: inactive
Potency [4]: inactive
Potency [5]: inactive
Potency [6]: inactive
Potency [7]: inactive
Potency [8]: inactive
Potency [9]: inactive

CCCCCCC(O)CCOC(C)=O (stereo not drawn)
Potency [1]: inactive
Potency [2]: inactive
outcome [3]: inactive
Potency [4]: inactive
Potency [5]: inactive
Potency [6]: inactive
Potency [7]: 167 µM (active)
Potency [8]: inactive
Potency [9]: inactive

Nc1c(Cl)cc(Cl)cc1[N+](=O)[O-]
Potency [1]: inactive
Potency [2]: inactive
outcome [3]: inactive
Potency [4]: inactive
Potency [5]: inactive
Potency [6]: inactive
Potency [10]: 5.64 µM (active)
Potency [8]: inactive

CCNc1nc(N)nc(Cl)n1
Potency [1]: inactive
Potency [2]: inactive
outcome [3]: inactive
Potency [4]: inactive
Potency [5]: inactive
Potency [11]: inactive
Potency [10]: 31.7 µM (active)
Potency [8]: inactive
Potency [9]: inactive

CC(C(=O)O)c1ccc(C(=O)c2cccs2)cc1 (stereo not drawn)
Potency [1]: inactive
Potency [2]: inactive
outcome [3]: inactive
Potency [4]: inactive
max activation [12]: -2.97%
Potency [6]: inactive
Potency [11]: 7.76 µM (active)
Potency [8]: inactive
Potency [9]: inactive

C[C@H](CS)C(=O)N1CCC[C@H]1C(=O)O
Potency [1]: inactive
Potency [2]: inactive
outcome [3]: inactive
Potency [4]: inactive
max activation [12]: 0.201%
Potency [7]: 21.9 µM (active)
Potency [10]: inactive
Potency [8]: inactive
Potency [9]: inactive

CCN(CC)C(=O)/C(C#N)=C/c1cc(O)c(O)c([N+](=O)[O-])c1
Potency [1]: inactive
Potency [2]: 26.6 µM (active)
outcome [3]: inactive
Potency [4]: 29.8 µM (active)
max activation [12]: -6.1%
Potency [13]: inactive
Potency [14]: inactive
Potency [6]: inactive
Potency [7]: inactive
Potency [11]: 0.195 µM (active)
Potency [10]: inactive
Potency [8]: inactive
Potency [9]: inactive

C=CCOC(=O)COCCC(C)C
Potency [1]: inactive
Potency [2]: inactive
outcome [3]: inactive
Potency [4]: inactive
Potency [5]: inactive
Potency [10]: inactive
Potency [8]: inactive
Potency [9]: inactive

CCN(CC)CC(=O)Nc1c(C)cccc1C(=O)OC
Potency [1]: inactive
Potency [2]: inactive
outcome [3]: inactive
Potency [4]: inactive
Potency [5]: inactive
Potency [6]: 38.9 µM (active)
Potency [11]: inactive
Potency [10]: inactive
Potency [8]: inactive
Potency [9]: inactive

CCO[Si](C)(CCCOCC1CO1)OCC (stereo not drawn)
Potency [1]: inactive
Potency [2]: inactive
outcome [3]: inactive
Potency [4]: inactive
Potency [5]: inactive
Potency [6]: inactive
Potency [7]: inactive
Potency [8]: inactive
Potency [9]: 39.9 µM (active)

COc1ccc(C2C(=O)c3ccccc3C2=O)cc1
Potency [1]: inactive
Potency [2]: inactive
outcome [3]: inactive
Potency [4]: inactive
max activation [12]: 8.42%
Potency [13]: inactive
Potency [6]: inactive
Potency [7]: 8.71 µM (active)
Potency [10]: inactive

C[C@@H]1[C@H](O)[C@@H](C)/C=C/C=C\C=C\C=C\C=C\C=C\C=C\[C@H](O[C@@H]2O[C@H](C)[C@@H](O)[C@H](N)[C@@H]2O)C[C@@H]2O[C@](O)(C[C@@H](O)C[C@@H](O)[C@H](O)CC[C@@H](O)C[C@@H](O)CC(=O)O[C@H]1C)C[C@H](O)[C@H]2C(=O)O (stereo in doubt)
Potency [1]: inactive
Potency [2]: 61.1 µM (active)
outcome [3]: inactive
Potency [4]: 48.6 µM (active)
max activation [12]: 1.92%
Potency [13]: inactive
Potency [14]: inactive
Potency [6]: inactive
Potency [7]: inactive
Potency [11]: inactive
Potency [8]: inactive
Potency [9]: inactive

CC(=O)OC(C)C[N+](C)(C)C (stereo not drawn)
Potency [1]: inactive
Potency [2]: inactive
outcome [3]: inactive
Potency [4]: inactive
max activation [12]: -2.41%
Potency [13]: inactive
Potency [14]: inactive
Potency [6]: inactive
Potency [7]: inactive
Potency [8]: inactive
Potency [9]: inactive

CC(C)CC(O)CC(C)C
Potency [1]: inactive
Potency [2]: inactive
outcome [3]: inactive
Potency [4]: inactive
Potency [6]: inactive
Potency [7]: inactive
Potency [11]: inactive
Potency [10]: inactive
Potency [8]: inactive
Potency [9]: inactive

CCCCCCC(CO)CCCC (stereo not drawn)
Potency [1]: inactive
Potency [2]: inactive
outcome [3]: inactive
Potency [4]: inactive
Potency [6]: inactive
Potency [7]: inactive
Potency [11]: inactive
Potency [10]: inactive
Potency [8]: inactive
Potency [9]: inactive

CC(C)(C)C(O)/C=C/c1ccc2c(c1)OCO2 (stereo not drawn)
Potency [1]: inactive
Potency [2]: inactive
outcome [3]: inactive
Potency [4]: inactive
Potency [6]: 27.5 µM (active)
Potency [7]: 3.89 µM (active)
Potency [11]: 3.89 µM (active)
Potency [10]: 5.75 µM (active)
Potency [8]: inactive

O=C(CCS)OCC(COC(=O)CCS)(COC(=O)CCS)COC(=O)CCS
Potency [1]: inactive
Potency [2]: inactive
outcome [3]: inactive
Potency [4]: inactive
Potency [6]: inactive
Potency [7]: 15.9 µM (active)
Potency [10]: inactive
Potency [8]: 38.9 µM (active)
Potency [9]: 5.64 µM (active)

Cc1cc(CCC(=O)OCCOCCOCCOC(=O)CCc2cc(C)c(O)c(C(C)(C)C)c2)cc(C(C)(C)C)c1O
Potency [1]: inactive
Potency [2]: inactive
outcome [3]: inactive
Potency [4]: inactive
Potency [6]: 9.78 µM (active)
Potency [7]: 2.76 µM (active)
Potency [10]: inactive
Potency [8]: inactive
Potency [9]: 2.46 µM (active)

CC(=O)NNC(C)=O
Potency [1]: inactive
Potency [2]: inactive
outcome [3]: inactive
Potency [4]: inactive
Potency [6]: inactive
Potency [7]: inactive
Potency [11]: inactive
Potency [10]: inactive
Potency [8]: inactive
Potency [9]: inactive

COc1cc(S(=O)(=O)Nc2ccccc2)c(OC)cc1N
Potency [1]: inactive
Potency [2]: inactive
outcome [3]: inactive
Potency [4]: inactive
Potency [7]: 15.9 µM (active)
Potency [10]: 39.9 µM (active)
Potency [8]: inactive
Potency [9]: 3.56 µM (active)

CCCCCCCC(=O)OCCCCCC
Potency [1]: inactive
Potency [2]: inactive
outcome [3]: inactive
Potency [4]: inactive
Potency [6]: inactive
Potency [7]: inactive
Potency [10]: inactive
Potency [8]: inactive
Potency [9]: inactive
